This note sets out measurements from PubChem BioAssay (Tox21).

A number with no mark means an inactive call. Records with an inconclusive call do not appear. Entries that show only a call come without a potency. The source made the active and inactive calls. Unless noted, calls follow the shape of the dose curve; as a rule, active = well fitted curve in the direction sought with a large enough effect in the repeat runs; inconclusive = weak or mixed curves; inactive = no such curve, though single readings can be large; an effect the other way counts as inactive or inconclusive.

One experiment is described as follows: qHTS assay to identify small molecule antagonists of the estrogen related receptor (ERR) signaling pathway from Tox21 library (AID 1224848). Also: nearly all actives have a fitted effect of over 50% in size. To be noted: ERR reporter cell line, luciferase antagonist mode, 18 h; series mostly up to 92.4 µM. The method, boiled down:
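First, 2,000 ERR cells per well were plated and held 6 h at 37 C/5% CO2. Next, compounds in DMSO were pinned in and left 18 h at 37 C. Finally, ONE-Glo was added and luminescence read after 30 min at room temperature.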
On the technique in general: qHTS replaces the single test concentration by a dilution series.
In the case of `COC1=CC(=O)O[C@@H](/C=C/c2ccccc2)C1`, the Potency result was “inactive”.

Regarding `CN(C)CCN(C)C`, the Potency result was “inactive”.

Regarding `[P]#[In]`, the Potency entry was “inactive”.

Another experiment is described as follows: qHTS assay to identify small molecule agonists of the estrogen related receptor (ERR) signaling pathway from Tox21 library (AID 1224849; calls by dose curve; also: nearly all actives have a fitted effect of over 15% in size). To be noted: ERR reporter cell line, ONE-Glo luciferase, 18 h; at 92.4 µM (top of the series) unless noted. An outline of the steps: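 Luminescent agonist read-out (One-Glo, 30-minute room-temperature incubation) following 18-hour compound treatment at 37 C of the ERR cell line, which had been plated 6 hours before dosing.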
Consider `COC1=CC(=O)O[C@@H](/C=C/c2ccccc2)C1`, for which the activity change, positive = activation is 12.9%.

For `CN(C)CCN(C)C`, the activity change, positive = activation was 9.25%.

Turning to `[P]#[In]`, the activity change, positive = activation is 3.59%.

A further experiment is described as follows: qHTS RealTime-Glo MT Cell Viability Assay in HepG2 cells - 24 hour (AID 1224867). Also: nearly all actives have a fitted effect of over 50% in size. To be noted: RealTime-Glo luminescence; series mostly up to 76.8 µM. An outline of the steps:
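Cell number in HepG2 cultures estimated from NanoLuc luminescence generated by metabolic reduction of a prosubstrate by living cells. The homogeneous, nonlytic format allowed repeated reads at 0, 8, 16, 24, 32 and 40 h of compound exposure.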
Turning to `CCCOC(=O)Cc1ccc(OCC(=O)N(CC)CC)c(OC)c1`, the Potency result was “inactive”.

Consider `O=C(Cl)C(Cl)Cl`, for which the Potency result was “inactive”.

For the compound `CC[C@H](N)c1ccccc1`, the Potency entry is “inactive”.

Consider `CC(O)CCl` (centres undefined), for which the Potency result was “inactive”.

As to `CCCCCCCC(=O)Cl`, the Potency result is “inactive”.

As for `CCCCCCCCBr`, the Potency entry was “inactive”.

`O=C(O)C(Cl)Br` (centres undefined): the Potency result was “inactive”.

Consider `COC1=CC(=O)O[C@@H](/C=C/c2ccccc2)C1`, for which the Potency result was “inactive”.

Regarding `ClCCN1CCCC1`, the Potency result was “inactive”.

Turning to `C=CC=O`, the Potency result was “inactive”.

Turning to `O=C(O)c1c(Cl)ccc2cc(Cl)cnc12`, the Potency result was “inactive”.

Take `CS(=O)(=O)Cl`: the Potency result was “inactive”.

On to `CCOC(=O)CC(SP(=S)(OC)OC)C(=O)OCC` (centres undefined), for which the Potency entry was “inactive”.

As for `[O-][Br+2]([O-])O`, the Potency entry is “inactive”.

As to `Cc1cccc2sc3nncn3c12`, the Potency result was “inactive”.

As for `CN1C(=O)COc2c(C(=O)NC3CN4CCC3CC4)cc(Cl)cc21` (centres undefined), the Potency entry was “inactive”.

`CCN(CCO)CCO`: the Potency entry is “inactive”.

As for `CON(C)C(=O)Nc1ccc(Br)cc1`, the Potency entry is “inactive”.

For the compound `N=C(N)[Se]`, the Potency result is “inactive”.

As for `ClC1=C(Cl)C2(Cl)C(CBr)CC1(Cl)C2(Cl)Cl` (centres undefined), the Potency result is “inactive”.

As to `CN(C)CCN(C)C`, the Potency result was “inactive”.

As to `CC(C)(O)C(Cl)(Cl)Cl`, the Potency entry was “inactive”.

In the case of `C/C(=N\NC(=O)Nc1cc(F)cc(F)c1)c1ncccc1C(=O)O`, the Potency result was “inactive”.

In the case of `C1CN2CCC1CC2`, the Potency entry was “inactive”.

Consider `CCOC1Oc2ccc(OS(C)(=O)=O)cc2C1(C)C` (centres undefined), for which the Potency entry is “inactive”.

Consider `O=CCCl`, for which the Potency entry was “inactive”.

Take `CC#Cc1cc(C)nc(Nc2ccccc2)n1`: the Potency entry was “inactive”.

On to `CCOC(=O)CCl`, for which the Potency result is “inactive”.

Take `CNC(=O)O/N=C(/CSC)C(C)(C)C`: the Potency result is “inactive”.

With `CCOC(=O)Nc1cccc(OC(=O)Nc2ccccc2)c1`, the Potency entry is “inactive”.

For the compound `CCN[C@H](C)Cc1cccc(C(F)(F)F)c1`, the Potency entry was “inactive”.

Turning to `CC(C)[C@]12CC(=O)[C@H](C)[C@H]1C2`, the Potency result is “inactive”.

Consider `O=C1CCCCC1Cl` (centres undefined), for which the Potency entry is “inactive”.

As to `[P]#[In]`, the Potency entry is “inactive”.

Turning to `CC(C)(C)C(=O)C(Cl)Cl`, the Potency entry was “inactive”.

A further experiment in a line: qHTS RealTime-Glo MT Cell Viability Assay in HEK293 cells - 32 hour (AID 1224868). Also: top concentration of the series differs between compounds; nearly all actives have a fitted effect of over 50% in size. As to conditions: RealTime-Glo luminescence; series mostly up to 76.8 µM. An outline of the steps:
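Homogeneous bioluminescent viability format in HEK293 cells (600 cells/well). Following 5 h at 37 C/5% CO2, 23 nL compound was pintooled; the signal was measured repeatedly during 40 h incubation.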
Turning to `CC[C@H](N)c1ccccc1`, the Potency entry was “inactive”.

Regarding `CC(O)CCl` (centres undefined), the Potency result was “inactive”.

Regarding `CCCCCCCC(=O)Cl`, the Potency entry is “inactive”.

For the compound `CCCCCCCCBr`, the Potency entry was “inactive”.

In the case of `COC1=CC(=O)O[C@@H](/C=C/c2ccccc2)C1`, the Potency entry was “inactive”.

For `ClCCN1CCCC1`, the Potency entry was “inactive”.

In the case of `O=C(O)c1c(Cl)ccc2cc(Cl)cnc12`, the Potency entry is “inactive”.

Turning to `CS(=O)(=O)Cl`, the Potency entry is “inactive”.

For `CCOC(=O)CC(SP(=S)(OC)OC)C(=O)OCC` (centres undefined), the Potency result was “inactive”.

As to `Cc1cccc2sc3nncn3c12`, the Potency result is “inactive”.

As to `CN1C(=O)COc2c(C(=O)NC3CN4CCC3CC4)cc(Cl)cc21` (centres undefined), the Potency result was “inactive”.

As for `CCN(CCO)CCO`, the Potency entry was “inactive”.

Regarding `N=C(N)[Se]`, the Potency result was “inactive”.

Consider `CN(C)CCN(C)C`, for which the Potency entry is “inactive”.

Turning to `CC(C)(O)C(Cl)(Cl)Cl`, the Potency result was “inactive”.

Regarding `C/C(=N\NC(=O)Nc1cc(F)cc(F)c1)c1ncccc1C(=O)O`, the Potency entry was “inactive”.

Regarding `O=CCCl`, the Potency result was “inactive”.

For `CNC(=O)O/N=C(/CSC)C(C)(C)C`, the Potency entry is “inactive”.

On to `CCOC(=O)Nc1cccc(OC(=O)Nc2ccccc2)c1`, for which the Potency entry was “inactive”.

Take `CC(C)[C@]12CC(=O)[C@H](C)[C@H]1C2`: the Potency result was “inactive”.

In the case of `O=C1CCCCC1Cl` (centres undefined), the Potency result was “inactive”.

As to `[P]#[In]`, the Potency result is “inactive”.

As to `CC(C)(C)C(=O)C(Cl)Cl`, the Potency result was “inactive”.
